Rtt109 HAT inh = blocks Candida albicans Rtt109/Vps75 acetyltransferase activity; 0.16% of 330,000 active; AID 540336; Q5AAJ8; inhibition, % at 34.9 µM; purified Rtt109/Vps75, ThioGlo CoA-SH fluorescence, 4 h;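 active means inhibition of at least 50% in every replicate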
Target sequence (Q5AAJ8 whole entry, looked up): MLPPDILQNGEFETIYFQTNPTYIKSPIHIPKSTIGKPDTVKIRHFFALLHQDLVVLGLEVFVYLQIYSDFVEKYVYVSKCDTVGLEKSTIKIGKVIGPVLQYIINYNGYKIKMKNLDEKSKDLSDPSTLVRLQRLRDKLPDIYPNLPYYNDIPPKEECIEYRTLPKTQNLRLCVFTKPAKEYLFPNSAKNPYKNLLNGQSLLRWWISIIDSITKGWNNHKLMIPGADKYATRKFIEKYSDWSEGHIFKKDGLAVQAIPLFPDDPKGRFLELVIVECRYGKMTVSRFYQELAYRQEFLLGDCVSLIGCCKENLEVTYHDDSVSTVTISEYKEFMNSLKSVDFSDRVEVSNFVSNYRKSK
TPT1 inh = blocks Candida albicans tRNA 2'-phosphotransferase | recombinant caTPT1, FP RNA substrate dephosphorylation | inhibition, % at 5 µM | 0.81% of 300,000 active;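 active means inhibition above the mean of all tested compounds plus 3 SD, set per screening campaign, cut at about 24% in these data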
PHOSPHO1 block = blocks human PHOSPHO1 phosphatase activity; Q8TCT1; recombinant PHOSPHO1, absorbance phosphatase assay; inhibition, % at 13.3 µM; 1.1% of 290,000 active; in the data active means inhibition above about 60%
Platelet DG rel = platelet dense granule release activity; inhibition, %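 (compounds screened at 7.5 µM in platelet-rich plasma)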; AID 1663; 0.22% of 300,000 active; human platelet-rich plasma, SFLLRN dense granule ATP release, luminescence;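 active means mean replicate score, as percent of positive control, at or above 50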
WT yeast gro inh = growth inhibition of WT yeast, mitochondrial fusion screen; mitochondrial fusion phenotypic screen, WT strain; inhibition, % at 10 µM; 2.1% of 190,000 active; AID 1362; in the data active means inhibition above about 58%; tested in S. cerevisiae
SKKanGAS inh = SKKanGAS growth inhibition; inhibition, % at 7.5 µM; S. pyogenes SKKanGAS, kanamycin growth, BacTiter-Glo, 6 h; AID 1662; 1.3% of 300,000 active;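 active means mean replicate score, as percent of positive control median, at least 50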;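 further: strain carries kanamycin resistance gene driven by streptokinase promoter and grows in 40 µg/ml kanamycin; loss of luminescence reflects streptokinase promoter inhibition or plain growth inhibition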
Hits are given with their value; – = inactive; · = no result given. The list is not random: actives were taken first. Their share in the collection is about 3.9%.

SMILES | Rtt109 HAT inh | TPT1 inh | PHOSPHO1 block | Platelet DG rel | WT yeast gro inh | SKKanGAS inh
Cc1cc(Cl)ccc1OCC(=O)Nc1nc(-c2cccs2)cs1 | – | – | – | – | 60 | –
Cc1ccc2c(CSc3nnc(C4CC4)n3N)cc(=O)oc2c1 | – | – | – | – | – | –
O=C(NC1CCCc2ccccc21)c1c(F)cccc1Cl (stereo not drawn) | – | – | – | – | · | –
CCN1/C(=C/c2ccc3cc(C)ccc3[n+]2CC)Sc2cc(C)ccc21 | 82 | · | – | · | – | ·
CCCc1cc(=O)[nH]c(SCC(=O)N2CCc3ccccc3C2)n1 | – | · | · | · | · | ·
O=C(NC1CC(=O)N(c2ccc(F)cc2)C1)C(=O)c1c[nH]c2ccccc12 (stereo not drawn) | – | – | · | – | · | –
O=C(Nc1nnc(-c2ccncc2)o1)C1CCCCC1 | – | – | – | – | – | –
O=C1CCCCN1CCCC(=O)N1CCCC(Nc2ccccc2)C1 (stereo not drawn) | – | – | – | – | · | –
CCN(Cc1ccccc1)C(=O)Cc1c[nH]c2ccccc12 | – | – | – | – | · | –
CCn1ccnc1CN(C)Cc1cn(-c2ccc(C)cc2)nc1-c1cccc(C)c1 | – | – | – | – | 68 | –
COc1ccc(OC)c(C2C=C(C34CC5CC(CC(C5)C3)C4)NC(=S)N2)c1 (stereo not drawn) | – | – | – | – | 76 | 52
S=c1nc(SCc2ccccc2)[nH]c2ccccc12 | – | – | – | – | 61.7 | 76.4
Cc1ccccc1SCCNC(=O)c1ccccc1Br | · | – | 60.0 | – | – | –
CCOC(=O)C(C)C1(O)c2ccccc2-c2ncccc21 (stereo not drawn) | – | – | – | – | – | –
COc1ccccc1NC(=O)C(C)OC(=O)c1cccc(-n2cnnn2)c1 (stereo not drawn) | – | – | · | – | · | –
COCC1=C(C(=O)OC(C)OC(=O)OC(C)C)N2C(=O)[C@@H](NC(=O)/C(=N\OC)c3csc(N)n3)[C@H]2SC1 (stereo partly drawn) | – | – | · | – | · | 101.8
CCCn1c(-c2ccc(F)cc2)n[nH]c1=S | – | – | 91 | – | – | –
COc1ccccc1C(=O)CSc1n[nH]c(N)n1 | – | – | 79.7 | – | · | –
O=C(Cc1ccccc1[N+](=O)[O-])NCC1(c2cccc3c2OCO3)OCCO1 | – | · | · | · | · | ·
Oc1c(C(Nc2ccccn2)c2ccccn2)ccc2cccnc12 (stereo not drawn) | – | – | – | – | – | 72.5
O=C(CCC(=O)OCC(=O)c1ccc([N+](=O)[O-])cc1)Nc1ccccc1Cl | 74.9 | – | – | – | · | –
O=C(CN1C(=O)c2ccc([N+](=O)[O-])cc2C1=O)NCC1CCCO1 (stereo not drawn) | · | – | · | – | · | –
CN1CCN(NC(=O)Nc2cc(Cl)cc(Cl)c2)CC1 | – | · | – | – | · | 88.3
NC(=O)CSc1cn(Cc2ccc(F)cc2)c2ccccc12 | – | – | – | 59 | – | –
COc1ccccc1CCNC(=O)c1cccc(NC(=O)CC2SC(N3CCCCC3)=NC2=O)c1 (stereo not drawn) | – | · | · | · | · | ·
SMILES | Rtt109 HAT inh | TPT1 inh | PHOSPHO1 block | Platelet DG rel | WT yeast gro inh | SKKanGAS inh
CC(C)c1ccc(NC(=O)CN2C(=O)NC3(CCCCCCC3)C2=O)cc1 | – | · | · | · | · | ·
Cc1ccc(C(=O)n2cnnc2N)cc1C | – | – | 61 | – | – | –
Nc1nc(SCc2ccc(Cl)cc2Cl)n[nH]1 | – | – | – | – | – | –
Cc1cc(C(=O)NC2CCCc3c2cnn3-c2cccc(C)c2C)n(C)n1 (stereo not drawn) | – | – | – | – | · | –
CC(=O)Nc1ccc(NC(=O)CN(c2ccc([N+](=O)[O-])cc2)S(=O)(=O)c2ccccc2)cc1 | – | – | 67 | – | – | –
CCCCn1c(=NC(=O)c2cccnc2)c(C#N)cc2c(=O)n3cccc(C)c3nc21 | – | – | 78 | – | – | –
Nc1c(Br)cc2c(c1Br)C(O)c1ccccc1-2 (stereo not drawn) | – | · | · | · | · | ·
Nc1c(Br)cc(Br)c2c1C(=O)c1c(cccc1S(=O)(=O)O)C2=O | – | · | · | · | · | ·
C[N+](C)(C)CCCN1C(=O)CCCC1=O | – | – | – | · | – | –
Cc1ccc2ccc(C(Nc3cccc(C(F)(F)F)c3)c3cccnc3)c(O)c2n1 (stereo not drawn) | · | – | – | – | – | 65.2
CCN(CC)S(=O)(=O)c1ccc(NCCc2ccccn2)nc1 | – | – | – | – | · | –

Bioassay records deposited in PubChem by several laboratories.
